From PubChem BioAssay AID1159580 (chemical genetic matrix, 2015)
In all, about 5,500 compounds went through this assay and about 2,000 (36%) were called active. Another 18% or so got no clear call; they are omitted. Rule as the data show it: active = normalized growth mostly below about 0.91 (no sharp cut-off); inconclusive = no clear call, values can overlap the other calls; inactive = mostly above about 0.92. The list shows a part of the results.

Assay: chemical genetic growth profiling, strain panel (AID 1159580);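 also: tested at 20 µM; growth read once vehicle control cultures reached saturation at 30 °C; 1 = growth at the plate median or of vehicle wells; lower values mean less growth of the strain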
Conditions: S. cerevisiae deletion strains, growth OD

Measured: normalized growth

CCn1c(=O)c2[nH]c(-c3ccccc3)nc2n(CC)c1=O
inactive: locus YAL040C, strain CLN3, stronger effect = lower value 1 | locus YCL061C, strain MRC1 (second series), stronger effect = lower value 0.997 | locus YDR363W, strain ESC2, stronger effect = lower value 1.01 | locus YER002W, strain NOP16, stronger effect = lower value 1.04 | locus YMR307W, strain GAS1, stronger effect = lower value 0.992 | locus YNL175C, strain NOP13, stronger effect = lower value 1.01 | locus YNL197C, strain WHI3, stronger effect = lower value 1.01 | locus YNL224C, strain SQS1, stronger effect = lower value 1 | locus YOR083W, strain WHI5 (second series), stronger effect = lower value 1.01 | locus YPL055C, strain LGE1, stronger effect = lower value 1 | locus YPL241C, strain CIN2, stronger effect = lower value 1.01
